Compounds with a hit are over-represented: about 19% of the library has one in this group of screens.
IL1B secr inh: inflammasome signaling inhibition, IL-1 beta readout; activity change, % at 57.5 µM; 360,000 compounds, 4.7% hits; THP-1 LPS/ATP IL-1B secretion, AlphaLISA, 16 h; hits give low values; AID 743279; in the data active = activity change below about -50%; inconclusive = mostly about -30% to -49%; note: % is set by controls: 0 for no effect and ±100 for the full control effect
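THP-1 cells pretreated 1 hr with compounds (up to 57.5 uM final), then stimulated with LPS (250 ng/mL final) plus ATP (1.25 mM final); secreted IL-1B measured by AlphaLISA after 16 hr, decreased signal indicating inhibition.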
MCF10A rereplic: induces DNA re-replication in MCF 10a normal breast cells; Potency, µM (highest dose often 46.1 µM), for the others: at the top dose activity, positive = re-replication, hits mostly activators; AID 624296; MCF 10A DNA re-replication, Hoechst nuclear intensity, 48 h; 350,000 compounds, 2.9% hits; note: potency is the fitted concentration of half-maximal effect; % of control where 0% means no effect; nearly all actives have a fitted effect of over 50% in size
TDP1 cell CPT: DT40-hTDP1 cell growth loss with CPT; chicken DT40 Tdp1-/-;hTDP1 cells + 20 nM CPT, ATP luminescence, 48 h; Potency, µM (doses to about 46.2 µM), without a hit: at the top dose activity change, negative = growth inhibition, usual class: inhibitors; 420,000 compounds, 12% hits; AID 686979; note: potency is the fitted concentration of half-maximal effect; % is set by controls: 0 for no effect and ±100 for the full control effect; nearly all actives have a fitted effect of over 55% in size
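Chicken DT40 Tdp1-/- cells stably complemented with human TDP1 were seeded at 400 cells/well in medium containing 20 nM camptothecin, exposed to pin-transferred compounds, and grown at 37 °C for at least 48 hr. Viability was read as ATP luminescence.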
BCR signal inh: chronic active BCR signaling inhibition; ABC-DLBCL IkBa-CBG/CBR reporter, luminescence ratio, 4 h; Potency, µM (series often up to 46.1 µM), inactives show top-dose activity change, negative = inhibition, most hits filed as inhibitors; 340,000 compounds, 0.05% hits; active = well fitted inhibition curve with a large enough effect in the signal ratio, with a control signal flat, not every such curve was filed as active; inconclusive = small, poorly fitted or top-dose-only effect, or effect the other way, or a change in a side signal; the % refers to the signal ratio;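 note: potency is the fitted concentration of half-maximal effect; plate controls were basal doxycycline-induced cells for no effect and cells given 10 µM MG132 for full effect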
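TMD8 human ABC-DLBCL cells with doxycycline-inducible IκBα–green luciferase fusion and unfused red luciferase, in 0.5% FBS medium; compounds up to 46 uM, 4 h at 37C. Green/red luminescence ratio, filter-overlap corrected, fitted to concentration-response curves.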
TDP1 cell noCPT: qHTS for Inhibitors of human tyrosyl-DNA phosphodiesterase 1 (TDP1): qHTS in cells in absence of CPT; DT40 Tdp1-/- hTDP1 cells, no CPT, ATP luminescence, 48 h; Potency, µM (highest dose often 46.2 µM), for inactives: at the top dose activity change, negative = growth inhibition, usual class: inhibitors; 420,000 compounds, 15% hits; AID 686978, 2013; note: potency is the fitted concentration of half-maximal effect; % is set by controls: 0 for no effect and ±100 for the full control effect; nearly all actives have a fitted effect of over 55% in size
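Growth of hTDP1-complemented DT40 Tdp1-knockout cells is measured by ATP luminescence after at least 48 hr compound exposure at 37 °C, with DMSO substituting for the 20 nM CPT used in the parallel screen.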
SW480 rerep: inducers of DNA re-replication in SW480 colon cancer cells; SW480 DNA re-replication, Hoechst DNA content imaging, 48 h; Potency, µM (titrated, usually from 46.1 µM), inactives show top-dose re-replication activation, usual class: activators; 340,000 compounds, 1.8% hits; note: potency is the fitted concentration of half-maximal effect; % of control where 0% means no effect; nearly all actives have a fitted effect of over 55% in size
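250 cells/well; 23 nL cpd via pin tool; 48 hr, 37 C, 5% CO2; Hoechst 40 min; imager read of total nuclear intensity, ex 405/em 500-530 nm.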
The depositor's hits bear a star; i = inactive; ? = inconclusive; . = not tested or not shown; [ ] = another dose, or the depositor's remark. Unless noted, calls come from the whole dose curve; as a rule, active = well fitted curve in the direction sought with a large enough effect; inconclusive = small, poorly fitted or top-dose-only effect, or another doubt; inactive = no such curve, though single readings can be large; an effect the other way counts as inactive or inconclusive.

SMILES | IL1B secr inh | MCF10A rereplic | TDP1 cell CPT | BCR signal inh | TDP1 cell noCPT | SW480 rerep
CCOCCCNC(=O)c1ccc(N2CCCC2)c(NS(=O)(=O)c2ccc(C)cc2)c1 | -9.2 | 4.8% | ? | 0.9% | ? | -4.3%
O=C(C[C@H]1C/C=C\CC[C@@H](Cc2ccc(F)cc2)C(=O)OC[C@H]2CCCN2C1=O)NCCO | -0.5 | -8.5% | -19.3% | 1.3% | -9.3% | -0.9%
CC1CCN(c2ccccc2NC(=O)c2ccc(Br)o2)CC1 | 0.0 | ? | 16.4µM* | 7.5% | ? | -10.5%
CCN(CC)C(=O)Cn1ncc2c1-c1ccccc1OC2 | 0.0 | 0.3% | -2.6% | -0.1% | ? | -2.3%
COc1ccc(C)cc1NS(=O)(=O)c1ccc(-c2cnc(C3CC3)o2)cc1 | 55.6 | ? | 0.0651µM* | ? | 0.0651µM* | 0.13µM*
Cc1ccc2oc3c(c(=O)c2c1)C(c1cccc(Br)c1)N(Cc1ccco1)C3=O (centres undefined) | 0.0 | ? | ? | -1.7% | 20.6µM* | ?
OCCn1c(-c2ccc3c(c2)OCO3)csc1=Nc1ccccc1 | -62.5* | ? | 16.4µM* | 1.0% | 20.6µM* | -1.3%
CCC(CC)NC(=O)/C=C/c1ccccc1Cl | 0.0 | 17.0% | ? | -0.2% | ? | ?
CCN(C(=O)Nc1cccc(Cl)c1)c1ccccc1 | -7.6 | ? | -8.0% | ? | -16.6% | 1.3%
O=S(=O)(NCc1ccc(Cl)cc1)c1ccc2[nH]c3c(c2c1)CCCC3 | . | . | ? | . | 5.8µM* | .
COc1ccc(-c2cc(NC=O)c3ncc(-c4cc(OC)c(OC)c(OC)c4)n3c2)cc1 | 108.1 | . | 0.146µM* | . | 0.206µM* | .
COc1ccc(N2CCN(C(=O)c3cc4c(=O)n(Cc5cccnc5)ccc4nc3C)CC2)cc1 | . | . | -24.8% | . | -27.6% | .
Cc1ccsc1C(=O)N(Cc1cc2cc3c(cc2nc1N1CCOCC1)CCC3)CC1CCCO1 (centres undefined) | . | . | -9.9%[9.04 µM] | . | -2.9% | .
CC(C)C(Sc1nc(-c2ccccc2)cc(-c2ccccc2)c1C#N)C(=O)O (centres undefined) | 40.0 | ? | ? | ? | ? | -1.8%
O=C(Nc1cc(S(=O)(=O)N2CCCCC2)ccc1Cl)c1ccc(F)cc1 | -4.5 | -29.0% | 4.9% | -1.0% | -14.0% | 0.2%
CCCCNCCOCCOc1ccc(Cl)cc1Br | ? | ? | 20.6µM* | -0.4% | 32.6µM* | ?
COc1ccccc1CNS(=O)(=O)c1ccc(-n2cccn2)cc1 | 20.4 | 0.4% | 25.9µM* | 3.1% | ? | 9.7%
O=C(CSc1nnc(-c2ccccc2)c(-c2ccccc2)n1)N1CCc2ccccc21 | 5.2 | ? | 15.8µM* | 10.3% | ? | 2.7%
Cc1cccc(N2CCN(C(=O)CCc3nc4ccccc4[nH]3)CC2C)c1 (centres undefined) | -8.0 | -3.4% | ? | -3.6% | ? | -0.3%
Cc1ccc(S(=O)(=O)N2CCN(S(=O)(=O)N3CCC(C)CC3)CC2)cc1C | -7.5 | 18.4µM* | -6.3% | -2.6% | -17.1% | 1.6%
Cc1cccc(C(O)c2ncc(-c3cccc(C(F)(F)F)c3)[nH]2)c1C (centres undefined) | -12.3 | . | ? | . | ? | .
CCOc1ccc(CCNC(=O)c2ccc3c(c2)NC(=O)C2CCCN32)cc1OCC (centres undefined) | . | . | . | 4.6% | . | .
CCCc1cc(=O)[nH]c(SCC(=O)c2cc(C)n(CCOC)c2C)n1 | 38.8 | 0.7% | 1.3% | -1.4% | -20.2% | -1.4%
CCCCn1c(N)c(N(CCOC)C(=O)COC(=O)/C=C/c2ccc(Br)cc2)c(=O)[nH]c1=O | i | -11.8% | -16.8% | -7.4% | -17.0% | -4.5%
CCCn1c(NCc2c[nH]c3ccccc23)nc2ccccc21 | -52.4* | 1.9% | ? | ? | ? | 2.9%
SMILES | IL1B secr inh | MCF10A rereplic | TDP1 cell CPT | BCR signal inh | TDP1 cell noCPT | SW480 rerep
CCC1CCCCN1C(=O)Cn1c(=O)n(CCCC(=O)NCc2ccco2)c(=O)c2sccc21 (centres undefined) | -14.3 | -2.0% | 3.8% | 1.1% | -14.8% | -9.9%
CC(C)c1cc(Cn2c3ccccc3c(=O)n2C(C)Cn2cc(CCc3ccccc3)nn2)on1 (centres undefined) | -11.6 | . | -8.5% | . | -27.3% | .
c1ccc(COc2cccc(-c3cc4nc(NCCCn5ccnc5)ccn4n3)c2)cc1 | -1.1 | . | ? | . | 14.6µM* | .
COC(=O)c1ccn(CC(=O)NC2CCCCC2)n1 | 9.4 | -2.8% | 1.0% | -2.4% | -19.1% | -10.4%
CCn1cc2nc(SCc3cc(C)ccc3C)n(Cc3ccc(C)cc3)c(=O)c2n1 | . | . | 16.4µM* | . | -73.5% | .
NS(=O)(=O)c1cccc(NC(=O)COC(=O)C2(c3cccc(F)c3)CCCC2)c1 | -53.1* | 0.3% | ? | -0.3% | ? | -3.4%
NC(=O)c1sc2nc3c(c(-c4ccc(Cl)cc4)c2c1N)CCCC3 | -17.3 | ? | ? | 29.6% | ? | ?
O=C(c1ccc(Cl)cc1)N1CCN(S(=O)(=O)/C=C/c2ccccc2)CC1 | ? | -1.9% | ? | ? | 20.6µM* | -23.6%
COc1ccc(OC)c(C2CC(=O)c3c([nH]c(C(=O)OCC4CCCO4)c3C)C2)c1 (centres undefined) | -20.7 | 14.6µM* | 5.8µM* | -1.3% | 5.17µM* | ?
CN(C)c1ccc(CNC(=O)CN2C(=O)C3CCCCN3c3ccc(C(=O)N4CCCC4)cc32)cc1 (centres undefined) | . | . | 23.1µM* | . | ? | .
CCN(C(=O)CN1C(=O)COc2ccc(S(=O)(=O)N3CCCCCC3)cc21)c1cccc(C)c1 | -25.4 | 6.4% | ? | -5.1% | ? | 2.7%
Cc1cccc(C(=O)Nc2ccc3oc(-c4ccncc4)nc3c2)c1 | . | . | 20.6µM* | . | 11.6µM* | .
Cc1cc2nc(-c3ccc(SCc4ccc(C(=O)O)cc4)nc3)[nH]c2cc1C | 70.8 | 12.5% | ? | 16.2% | ? | ?
CN1C[C@@H]2[C@@H]3C(=O)N(Cc4ccccc4)C(=O)[C@@H]3[C@](C)(C1=O)N2C(=O)c1ccccc1 | 13.9 | -11.9% | 6.9% | . | 3.3% | -5.1%
O=C(NC1CCCC1)C1c2ccccc2OCC(=O)N1CCc1ccccc1 (centres undefined) | 26.4 | . | -24.1% | . | ? | .
COc1cc(C(=O)Nc2ccc3nc(SCc4ccccc4)sc3c2)cc(OC)c1OC | . | . | 13µM* | . | 14.6µM* | .
O=C(COC(=O)c1ccc(O)cc1)NCCCc1ccccc1 | ? | -8.2% | 1.0% | -4.1% | -6.2% | -10.4%
